Compound activity as filed in PubChem.
MCF10A rerep = A quantitative high throughput screen for small molecules that induce DNA re-replication in MCF 10a normal breast cells | MCF 10A DNA re-replication, Hoechst nuclear intensity, 48 h | Potency, µM (highest dose often 46.1 µM), for inactives: at the top dose activity, positive = re-replication, hits mostly activators | 2.9% of 350,000 active | AID 624296, 2012; also: potency is read from the fitted curve at half-maximal effect; % of control where 0% means no effect; nearly all actives have a fitted effect of over 50% in size
Giardia kill = Small Molecules that selectively kill Giardia lamblia: qHTS; Giardia lamblia trophozoite viability; activity change, % at 7.66 µM, hits read low; 0.15% of 340,000 active; AID 540267, 2011; in the data active = activity change below about -80%; inconclusive = between about -30% and that limit;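 also: parasites exposed to compound for two days anaerobically before the ATP read; % is scaled to controls: 0 for no effect and ±100 for the full control effect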
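Anaerobic 48 hrs incubation at 37 deg C of 100 trophozoites/well with test compounds; ATPLite 1-Step luminescence, 15-30 min RT, reports cellular ATP as viability.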
IL1B secr inh = qHTS for Inhibitors of Inflammasome Signaling: IL-1-beta AlphaLISA Primary Screen; 4.7% of 360,000 active; THP-1 LPS/ATP IL-1B secretion, AlphaLISA, 16 h; hits give low values; AID 743279, 2014; activity change, % at 57.5 µM; in the data active = activity change below about -50%; inconclusive = mostly about -30% to -49%; also: % is scaled to controls: 0 for no effect and ±100 for the full control effect
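THP-1 cells pretreated 1 hr with compounds (up to 57.5 uM final), then stimulated with LPS (250 ng/mL final) plus ATP (1.25 mM final); secreted IL-1B measured by AlphaLISA after 16 hr, decreased signal indicating inhibition.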
Vif-A3F inh = qHTS for Inhibitors of Vif-A3F Interactions: qHTS; HeLa A3F-eYFP + Vif (tagged APOBEC3F with the HIV-1 protein that degrades it), YFP fluorescence increase; Potency, µM (top dose mostly 46.1 µM), inactives show top-dose activity, negative = active; 0.2% of 390,000 active; AID 602313, 2012; also: potency is read from the fitted curve at half-maximal effect; % of control where 0% means no effect; nearly all actives have a fitted effect of over 65% in size
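HeLa cells stably expressing Vif plus C-terminally eYFP-tagged A3F were seeded, incubated overnight at 37 deg C, dosed with compound, incubated overnight again at 37 deg C. Yellow fluorescence (Ex 488/Em 500-530) reported blocked Vif-mediated A3F-eYFP degradation.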
Vif-APOBEC3G blk = qHTS for Inhibitors of Vif-A3G Interactions: qHTS. DNA dC->dU-editing enzyme APOBEC-3G (Homo sapiens), Q9HC16. HeLa A3G-eYFP + Vif (tagged APOBEC3G with the HIV-1 protein that degrades it), YFP fluorescence, overnight. Potency, µM (highest dose often 46.1 µM), for the others: at the highest dose activity, negative = active, usual class: inhibitors. 0.076% of 410,000 active; also: potency is read from the fitted curve at half-maximal effect; % is scaled to controls: 0 for no effect and ±100 for the full control effect; nearly all actives have a fitted effect of over 60% in size
Target sequence (Q9HC16 whole entry, looked up): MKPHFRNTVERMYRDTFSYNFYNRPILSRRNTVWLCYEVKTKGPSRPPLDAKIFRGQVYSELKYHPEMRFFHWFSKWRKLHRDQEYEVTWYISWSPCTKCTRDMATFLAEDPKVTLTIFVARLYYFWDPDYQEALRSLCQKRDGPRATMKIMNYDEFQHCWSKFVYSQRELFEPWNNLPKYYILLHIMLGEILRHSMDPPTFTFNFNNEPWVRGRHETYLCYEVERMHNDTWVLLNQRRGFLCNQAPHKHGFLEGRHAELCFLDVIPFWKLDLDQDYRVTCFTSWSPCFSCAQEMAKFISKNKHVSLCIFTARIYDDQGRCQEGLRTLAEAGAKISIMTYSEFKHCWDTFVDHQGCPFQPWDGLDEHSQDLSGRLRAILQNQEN
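Read-out is eYFP fluorescence (Ex 488/Em 500-530) from Vif-expressing HeLa A3G-eYFP cells; more signal means A3G escaped Vif-mediated degradation. Cells plated overnight, compound pinned in, incubated overnight at 37 deg C.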
SW480 rerep = A quantitative high throughput screen for small molecules that induce DNA re-replication in SW480 colon adenocarcinoma cells. SW480 DNA re-replication, Hoechst DNA content imaging, 48 h. Potency, µM (titrated, usually from 46.1 µM), without a hit: at the highest dose re-replication activation, usual class: activators. 1.8% of 340,000 active. AID 624297, 2012; also: potency is read from the fitted curve at half-maximal effect; % of control where 0% means no effect; nearly all actives have a fitted effect of over 55% in size
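Cells (250 per well) received 23 nL compound or DMSO by pin tool and were kept 48 hr at 37 C, 5% CO2. Nuclei were then stained with Hoechst for 40 min and scanned for DNA content.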
Numbers without * were called inactive; ? = inconclusive; nt = no result shown; ! = not confirmed by another sample; [ ] = another dose, or the depositor's remark. Compounds with a hit are over-represented: about 6.9% of the library has one in this group of screens. Unless noted, calls follow the shape of the dose curve; as a rule, active = well fitted curve in the direction sought with a large enough effect; inconclusive = small, poorly fitted or top-dose-only effect, or another doubt; inactive = no such curve, though single readings can be large; an effect the other way counts as inactive or inconclusive.

SMILES	MCF10A rerep	Giardia kill	IL1B secr inh	Vif-A3F inh	Vif-APOBEC3G blk	SW480 rerep
CC(C)(CNC(=O)COc1ccccc1Cc1ccccc1)N1CCOCC1	-0.9%	13.3	-58.7*	4.6%	2.0%	2.5%
CCOCCCn1c(=N)c(C(=O)NCc2ccccc2)cc2c(=O)n3ccccc3nc21	nt	nt	nt	-0.4%	-1.4%	nt
Cc1ccc(Cn2c(=N)c(C(=O)NCCN3CCOCC3)cc3c(=O)n4ccccc4nc32)cc1	0.581µM*	2.6	-6.9	4.1%	5.5%	?
COc1cccc(CN2C(=O)c3ccccc3Sc3ccc(C(=O)NCCc4ccc(C)cc4)cc32)c1	nt	nt	nt	-3.0%	-0.9%	nt
COC(=O)c1cc(-c2cc(OC)ccc2OC)nc2c1c(=O)n(C)c(=O)n2Cc1ccccc1	6.51µM*	2.7	12.8	-2.1%	-3.4%	2.31µM*
CCN1CCN(S(=O)(=O)c2ccc(C(C)(C)C)cc2)CC1	?	15.8	1.0	1.9%	4.8%	23.1µM*
CCOC(=O)c1sc2nc3c(cc2c1N)COC(C)(C)C3	?	-27.5	-8.3	nt	-3.8%	0.2%[9.22 µM]
C=CCOC(=O)C1=C(C)NC(=O)NC1c1ccc(N(C)C)cc1 (configuration not stated)	?	-10.9	-10.2	1.9%	1.2%	-6.9%
Cc1sc2ccccc2[n+]1C	nt	nt	nt	nt	4.6%	nt
O=C(Nc1nc(-c2ccccc2)cs1)c1cccc([N+](=O)[O-])c1	?	-28.2	-79.0*	-8.2%	0.7%	-2.3%
Cc1cc(C)nc(N2N=C(c3ccccc3)CC2=O)n1	1.3%	29.0	-23.0	-3.7%	-2.0%	3.8%
Cc1ccccc1OCc1n(CC(=O)OC2CC(C)CCC2C(C)C)c2ccccc2[n+]1C (configuration not stated)	1.84µM*!	-2.2	-96.5*!	-6.9%	2.7%	?
Cc1ccc(NC(=S)NC(=O)c2ccc(-c3ccc(Cl)cc3)o2)c(O)c1	?	1.0	0.0	1.9%	-19.3%	7.4%
O=C(c1ccc2c(c1)N(Cc1ccc(F)cc1)C(=O)c1ccccc1S2(=O)=O)N1CCC(Cc2ccccc2)CC1	nt	nt	nt	-0.5%	2.1%	nt
O=C(Cc1ccc(OCC2CCCCC2)cc1)NO	nt	nt	nt	nt	-8.1%	nt
CNCc1c(OCc2ccc(F)cc2)ccc2ccccc12	0.7%	15.0	-54.6*	9.4%	0.0%	0.9%[1.84 µM]
Cc1ccccc1NC(=O)c1cccc(S(=O)(=O)Oc2ccc([N+](=O)[O-])cc2)c1	-6.6%	1.7	-58.4*	1.9%	0.1%	?
C=CCn1c(SCC(=O)c2[nH]c(C)c(C(=O)OCC)c2C)nc2scc(-c3ccc(OC)c(OC)c3)c2c1=O	3.26µM*	13.4	-7.6	?	?	13µM*
CC(C)c1ccc(-c2csc3ncnc(N4CCN(C)CC4)c23)cc1	?	-8.5	-91.6*	-4.4%	3.9%	5.1%
CC12C=CC(=O)C=C1CCC1C3CCC(O)(C(=O)CO)C3(C)CC(O)C12F (configuration not stated)	18.0%	5.7	-56.7*	?	-0.5%	-2.1%
CC(C)(C)NC(=O)C(c1ccc(-c2ccccc2)cc1)N(C[C@H]1CC[C@@H]([C@@H]2CC[C@H](CO)O2)O1)C(=O)c1cccc(Cl)c1 (some centres not stated)	?	-19.4	-65.4*	-2.2%	-7.5%	9.5%[9.22 µM]
CC1(N2CCCCC2)C(=O)c2ccccc2C1=O	?	4.1	0.0	2.5%	0.3%	-13.3%
COc1ccccc1NS(=O)(=O)c1cccc(C(=O)N/N=C/c2ccc([N+](=O)[O-])o2)c1	20.6µM*	?	-91.7*	0.0%	?	13µM*
COc1cccc(C2C=C(c3ccc(Br)s3)Nc3ncnn32)c1OC (configuration not stated)	0.2%	-4.3	-18.4	?	-1.1%	-34.2%
CCOC(=O)c1c(NC(C)=O)sc2c1CCC(C=O)=C2Sc1ccccc1	-5.0%	-6.7	-99.9*	?	?	1.5%
SMILES	MCF10A rerep	Giardia kill	IL1B secr inh	Vif-A3F inh	Vif-APOBEC3G blk	SW480 rerep
Cc1ccc(OCCCN2C(=O)C(=O)c3cc(C)ccc32)cc1	20.6µM*	?	?	2.2%	1.5%	23.1µM*
CN(C)/C=N/C(=S)Nc1ccc(Cl)cc1	-0.1%	2.3	-13.3	?	-1.2%	-5.7%
CCCn1c(=NC(=O)c2ccco2)c(C(=O)OCC)cc2c(=O)n3ccccc3nc21	-13.6%	-0.1	?	-0.3%	1.7%	-1.9%
COc1ccc(NC(=O)CSCC(=O)N(C)CC(=O)Nc2ccc(Cl)c(C(F)(F)F)c2)cc1	27.7%	5.1	-6.7	-28.0%	-3.4%	?
CC(=O)c1ccc(OCc2ccc(C(=O)c3ccccc3)cc2)cc1	12.6%	5.2	-60.5*	-33.8%	-0.3%	-13.5%
Cc1cc(C)cc(NS(=O)(=O)CCCS(=O)(=O)Nc2cc(C)cc(C)c2)c1	?	-3.7	-81.5*	8.6%	-15.2%	5.0%
CCC(C)NC(=O)Cn1c(=O)c2cccn2c2ccc(F)cc21 (configuration not stated)	nt	nt	nt	-5.9%	3.2%	nt
Cc1nc(NC2=NCN(Cc3cccnc3)CN2)nc2ccccc12	7.8%	0.7	14.3	0.7%	0.9%	-4.3%
Cc1nc([N+](=O)[O-])cn1CC(O)c1ccc2c(c1)OCO2 (configuration not stated)	nt	nt	nt	nt	-0.7%	nt
CC1(C)Cc2c(c(N3CCOCC3)nc3snc(N)c23)CO1	10µM*	-9.3	-107.5*	-0.2%	5.3%	-5.5%
N=c1sccn1CC(=O)Nc1ccccc1Oc1ccccc1	4.4%	21.8	-28.9	4.0%	-2.7%	-13.1%
COc1ccc(NC(=O)Cn2ccn(-c3ccccc3)c(=O)c2=O)cc1	nt	nt	nt	2.0%	-6.6%	nt
Cc1c(NC(=O)C(=O)/C=C(\O)c2ccc(Cl)cc2)c(=O)n(-c2ccccc2)n1C	1.2%	-2.3	-56.4*	-10.2%	0.7%	0.7%
O=C(c1ccc(Br)cc1)c1cc([N+](=O)[O-])ccc1N1CCOCC1	?	-0.9	39.1	-5.8%	?	0.581µM*
COc1cccc(NC(=O)CSc2nc(-c3ccccc3Cl)nc3c2Cc2c(CO)cnc(C)c2O3)c1	nt	nt	nt	-1.8%	4.2%	nt
COc1ccc(O)c(C(=O)/C=C/c2cc3ccccc3o2)c1	2.59µM*	4.5	-98.6*	-1.8%	-5.2%	?
COc1ccc(CNC(=O)Nc2nc(C(N)CCc3ccccc3)cs2)cc1 (configuration not stated)	nt	nt	-56.1*	nt	-6.5%	nt
COc1cc(/C=C2\SC(=S)N(CCCCC(=O)O)C2=O)ccc1OS(=O)(=O)c1ccc(C)cc1	?	-1.9	-87.3*	-16.4%	-23.8%	85.9%
CCn1nc(C)cc1-c1nnc(SCC(=O)Nc2ccccc2)n1CCCOC	-6.3%	-2.9	nt	-26.0%	-2.5%	2.3%
CCc1ccc2[nH]c(=O)c(CN(CCN(C)C)C(=O)Nc3ccccc3)cc2c1	?	2.4	-58.6*	-1.7%	0.3%	26.4%
Cc1oc2ccc(O)c(CN3CCN(Cc4ccccc4)CC3)c2c1C(=O)Nc1ccccc1	nt	nt	nt	-10.8%	3.1%	nt
CCCCOc1ccc(Br)cc1CSC(=N)N	?	-22.5	-228.8*	7.3%	-0.1%	?
COc1ccc(NC(=O)CCS(=O)(=O)c2nc(-c3ccc4c(c3)OCO4)cc(C(F)(F)F)n2)cc1	nt	nt	nt	3.8%	?	nt
CCC(=O)Nc1ccc(N2CCN(Cc3ccccc3)CC2)cc1	8.2µM*	19.0	9.0	3.0%	0.9%	-6.4%
CCOc1ccc(-c2cc(C(=O)NCCc3ccc(C)cc3)c3ccccc3n2)cc1	nt	nt	nt	-5.3%	-0.8%	nt
Cc1nn(C)c2c1c(C(F)(F)F)cc(=O)n2CC(=O)N1CCC(C)CC1	nt	nt	nt	-4.4%	-2.0%	nt
